Experimental data reported in PubChem BioAssay.
Several values for one entry are separate records, joined by “and”; a condition that tells them apart may be missing. Equal values may be shown once. Results filed as inconclusive are left out. Activity calls are given as the source filed them. Unless noted, no rule for the calls is given here. Non-standard residues stand in square brackets, D forms with d. Residues, ends and D or L forms follow the SMILES beside them. pGlu = O=C1CC[C@@H](C(=O)O)N1; Thz = O=C(O)[C@@H]1CSCN1

Tests used:
[1] = compounds altering circadian rhythm period length – cell-based, LOPAC library, luminescence reporter (AID 2774); conditions: circadian reporter cells, at 7 µM, actives lie on both sides;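 also: values are relative to mean of DMSO wells on each plate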
[2] = system: Hepatitis C virus NS3 helicase; assay: blockers of NS3h binding to ssDNA – biochemical, fluorescence polarization, LOPAC1280 library, primary screen (AID 687035; in the data active = inhibition above about 37%); conditions: Purified HCV NS3 helicase, Cy5-dT15 ssDNA binding fluorescence polarization; stronger effect = higher value; concentration not given here
[3] = compounds altering Cy5-DNA-NS3h complex signal – biochemical, LOPAC1280, artefact control for HCV NS3 helicase inhibitor project (AID 687037); conditions: Cy5-DNA-NS3h complex fluorescence interference counterscreen
[4] = system: Neuropilin-2 / VEGF-C interaction (human); assay: small molecules blocking Neuropilin-2/VEGF-C interaction – biochemical, microplate binding format, z-score (AID 743281); conditions: microplate NRP2/VEGF-C binding assay; stronger effect = lower value
[5] = system: Aerobactin synthetase IucA (Klebsiella pneumoniae); assay: inhibition of K. pneumoniae IucA enzyme – biochemical, Tocris library, absorbance (AID 1345561); conditions: purified IucA enzyme assay, absorbance (OD) read-out; stronger effect = lower value;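 tested at 8 µM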;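 also: 100% = enzyme without compound and 0% = no enzyme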
[6] = viability loss in pontine glioma line – cell-based, SU-DIPG-XVII, MIPE5.0, CellTiter-Glo, qHTS, dose response (AID 1347060; cut-off not given, nearly all actives have AC50 up to about 26 µM); conditions: CellTiter-Glo ATP luminescence
[7] = viability loss in pontine glioma line – cell-based, JHH-DIPG-1, MIPE4.0, CellTiter-Glo, qHTS, dose response (AID 1347062; cut-off not given, nearly all actives have AC50 up to about 27 µM;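 as to AC50: cells exposed to compound for two days before readout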); conditions: JHH-DIPG-1 viability, CellTiter-Glo ATP luminescence
[8] = viability loss in pontine glioma line – cell-based, SU-DIPG-IV, MIPE4.0, CellTiter-Glo, qHTS, dose response (AID 1347063; cut-off not given, nearly all actives have AC50 up to about 30 µM;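 also: compound exposure lasted 48 hours before the viability readout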); conditions: CellTiter-Glo ATP luminescence
[9] = viability loss in pontine glioma line – cell-based, SU-DIPG-XIII, MIPE5.0, CellTiter-Glo, qHTS, dose response (AID 1347064; cut-off not given, nearly all actives have AC50 up to about 23 µM); conditions: CellTiter-Glo ATP luminescence
[10] = viability loss in pontine glioma line – cell-based, SU-DIPG-XXV, MIPE5.0, CellTiter-Glo, qHTS, dose response (AID 1347065; cut-off not given, nearly all actives have AC50 up to about 26 µM;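 also: cells exposed to compound for 48 hours before ATP readout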); conditions: CellTiter-Glo ATP luminescence
[11] = growth inhibition of DIPG cells – cell-based, MIPE4.0 library, CellTiter-Glo luminescence, qHTS (AID 1347066; cut-off not given, nearly all actives have AC50 up to about 30 µM;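 also: cells exposed to compound for 48 hours before readout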); conditions: SU-DIPG-VI viability, CellTiter-Glo ATP luminescence
[12] = JHH-DIPG-1 glioma cell viability, MIPE5.0 library, CellTiter-Glo luminescence, qHTS (AID 1347067; cut-off not given, nearly all actives have AC50 up to about 26 µM;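 also: cells exposed to compound for 48 hours before readout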); conditions: JHH-DIPG-1 glioma viability, CellTiter-Glo ATP luminescence
[13] = growth inhibition of DIPG cells – cell-based, MIPE5.0 library, qHTS (AID 1347068; cut-off not given, nearly all actives have IC50 up to about 30 µM); conditions: SU-DIPG-XXV viability
[14] = blockers of cellular phospholipid synthesis – cell-based, LOPAC library, screen 4, primary screen (AID 1347384); conditions: animal cells, phospholipid biosynthesis inhibition screen; at 10 µM
[15] = molecular target: NAD(+) hydrolase SARM1 (Homo sapiens) (UniProt Q6SZW1); assay: blocking NAD cleavage by SARM1 SAM-TIR – cell lysate, NAD-Glo luminescence (AID 1508614;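 active = compound whose remaining NAD level is above about 45 nM, limit read from the data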;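 also: higher remaining NAD means stronger inhibition of SARM1 NADase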); conditions: SAM-TIR HEK293T lysate NADase, at 1 µM, stronger effect = higher value
[16] = viability loss in pontine glioma line – cell-based, SU-DIPG-XIII, MIPE4.0, CellTiter-Glo, qHTS, dose response (AID 1347061; cut-off not given, nearly all actives have AC50 up to about 37 µM;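 also: cells exposed to compound for 48 hours before readout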); conditions: CellTiter-Glo ATP luminescence
[17] = molecular target: Mitogen-activated protein kinase 7 (Homo sapiens) (UniProt Q13164); assay: Gal4-ERK5 driven luciferase induction – cell-based, HTS, primary screen (AID 1508626;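 active = luciferase signal above three times the same-plate solvent-only control wells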;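 also: luciferase driven by Gal4-ERK5 fusion binding five Gal4 sites before minimal TATA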); conditions: HeLa Gal4-ERK5 transactivation, 18 h, at 5 µM, stronger effect = higher value
[18] = galactose survival enhancers in mitochondrial complex I cybrids – cell-based, galactose medium, ATP luminescence, primary screen (AID 1645843;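 active = z-score of at least 1.8 in each of two replicates, scored against plate mean and spread of sample wells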;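 also: positive z means more ATP and so rescue of galactose-driven cybrid death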); conditions: complex I mutant cybrid cells, 72 h, stronger effect = higher value

Mitogen-activated protein kinase 7 (Homo sapiens), sequence (Q13164 whole entry, looked up, the tested form may be a part): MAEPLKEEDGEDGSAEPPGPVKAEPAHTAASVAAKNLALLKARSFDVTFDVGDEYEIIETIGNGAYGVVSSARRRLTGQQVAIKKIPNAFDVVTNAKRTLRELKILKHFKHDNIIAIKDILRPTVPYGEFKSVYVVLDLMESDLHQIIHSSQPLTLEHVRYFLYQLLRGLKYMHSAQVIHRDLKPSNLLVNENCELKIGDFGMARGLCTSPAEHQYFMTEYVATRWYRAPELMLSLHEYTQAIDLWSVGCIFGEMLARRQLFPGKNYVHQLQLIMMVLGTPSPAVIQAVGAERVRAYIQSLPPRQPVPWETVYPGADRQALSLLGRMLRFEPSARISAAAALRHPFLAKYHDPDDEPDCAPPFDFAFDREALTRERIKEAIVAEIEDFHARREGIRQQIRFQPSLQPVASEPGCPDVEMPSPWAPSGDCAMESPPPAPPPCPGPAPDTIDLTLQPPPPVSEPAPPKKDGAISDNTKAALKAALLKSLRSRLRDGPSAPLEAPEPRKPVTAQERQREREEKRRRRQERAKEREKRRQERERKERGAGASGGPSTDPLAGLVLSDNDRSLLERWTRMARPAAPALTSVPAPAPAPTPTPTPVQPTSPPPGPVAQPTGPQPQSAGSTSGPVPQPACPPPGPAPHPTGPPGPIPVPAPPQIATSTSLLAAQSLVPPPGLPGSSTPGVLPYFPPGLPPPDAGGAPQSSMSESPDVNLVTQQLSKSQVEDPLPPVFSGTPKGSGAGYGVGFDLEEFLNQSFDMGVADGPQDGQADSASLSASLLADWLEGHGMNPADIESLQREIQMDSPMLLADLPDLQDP
NAD(+) hydrolase SARM1 (Homo sapiens), sequence (Q6SZW1 whole entry, looked up): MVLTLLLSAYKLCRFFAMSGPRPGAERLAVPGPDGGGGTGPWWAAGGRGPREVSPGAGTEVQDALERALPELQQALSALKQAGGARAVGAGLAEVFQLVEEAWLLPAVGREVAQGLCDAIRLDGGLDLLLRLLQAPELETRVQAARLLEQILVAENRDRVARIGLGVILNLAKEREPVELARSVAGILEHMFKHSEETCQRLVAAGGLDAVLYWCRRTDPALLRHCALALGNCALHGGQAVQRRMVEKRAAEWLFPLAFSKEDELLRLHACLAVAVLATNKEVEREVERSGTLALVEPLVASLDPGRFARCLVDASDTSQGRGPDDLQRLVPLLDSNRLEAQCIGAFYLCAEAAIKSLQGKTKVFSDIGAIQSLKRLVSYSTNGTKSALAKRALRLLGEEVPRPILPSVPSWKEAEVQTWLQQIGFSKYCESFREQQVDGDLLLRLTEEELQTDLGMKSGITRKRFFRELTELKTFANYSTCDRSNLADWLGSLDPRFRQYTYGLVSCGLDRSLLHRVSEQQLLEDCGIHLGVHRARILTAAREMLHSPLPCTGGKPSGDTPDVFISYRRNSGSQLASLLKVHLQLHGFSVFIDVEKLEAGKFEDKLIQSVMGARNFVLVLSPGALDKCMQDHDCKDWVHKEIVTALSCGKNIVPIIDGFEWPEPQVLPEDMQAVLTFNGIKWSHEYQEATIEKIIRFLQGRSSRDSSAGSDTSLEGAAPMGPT

CC(C)NCC(O)c1ccc(NS(C)(=O)=O)cc1 (stereo not given)
inactive: period change [1] -0.07 h | inhibition [2] -2% | fluorescence ratio (interference) [3] 1 | z-score [4] -0.291 | remaining activity [5] 91.3% | outcome [6] | outcome [7] | outcome [8] | outcome [9] | outcome [10] | outcome [11] | outcome [12] | outcome [13] | outcome [14] | remaining NAD [15] 10 nM

C[C@H]1O[C@H](O[C@H]2[C@H](O)[C@@H](O)[C@@H](O[C@H]3[C@H](O)[C@@H](O)C(O)O[C@@H]3CO)O[C@@H]2CO)[C@H](O)[C@@H](O)[C@@H]1N[C@H]1C=C(CO)[C@@H](O)[C@H](O)[C@H]1O (stereo not given in full)
inactive: z-score [4] -1.33 | outcome [6] | outcome [16] | outcome [7] | outcome [10] | outcome [11] | outcome [12] | outcome [13] | remaining NAD [15] 10 nM | luciferase signal [17] 52 AU

CC[C@H]1OC(=O)[C@H](C)[C@@H](O[C@H]2C[C@@](C)(OC)[C@@H](O)[C@H](C)O2)[C@H](C)[C@@H](O[C@@H]2O[C@H](C)C[C@H](N(C)C)[C@H]2O)[C@](C)(O)C[C@@H](C)CN(C)[C@H](C)[C@@H](O)[C@]1(C)O
inactive: outcome [6] | outcome [7] | outcome [8] | outcome [9] | outcome [10] | outcome [11] | outcome [12] | outcome [13] | remaining NAD [15] 10 nM | luciferase signal [17] 20 AU | z-score [18] 1.2

CN/C(=C\[N+](=O)[O-])NCCSCc1csc(CN(C)C)n1
inactive: z-score [4] 0.209 | remaining NAD [15] 10 nM

CCOC(=O)c1ccc(OC(=O)CCCCCN=C(N)N)cc1
inactive: z-score [4] -0.315 | remaining activity [5] 124% | outcome [6] | outcome [16] | outcome [7] | outcome [8] | outcome [9] | outcome [11] | outcome [12] | outcome [13] | z-score [18] 0.415 and -0.085

O=C1CC[C@@H](C(=O)N2CSC[C@H]2C(=O)O)N1 ([pGlu]-[Thz]-OH)
inactive: z-score [4] -0.307 | remaining NAD [15] 10 nM

CC(Cc1ccc(O)c(O)c1)(NN)C(=O)O (stereo not given)
inactive: outcome [6] | outcome [16] | outcome [7] | outcome [8] | outcome [9] | outcome [10] | outcome [11] | outcome [12] | z-score [18] -1.27

CN(C)CCCC1(c2ccc(F)cc2)OCc2cc(C#N)ccc21 (stereo not given)
inactive: period change [1] -0.06 h | inhibition [2] -4% | fluorescence ratio (interference) [3] 1 | z-score [4] 0.0126 | remaining activity [5] 108% | outcome [8] | outcome [11] | outcome [14] | remaining NAD [15] 10 nM | luciferase signal [17] 68 AU

Cc1cc2c(s1)Nc1ccccc1N=C2N1CCN(C)CC1
active: AC50 [12] 1.18 µM
inactive: outcome [4] | outcome [6] | outcome [16] | outcome [7] | outcome [9] | outcome [10] | outcome [11] | outcome [13] | outcome [14] | remaining NAD [15] 10 nM | luciferase signal [17] 136 AU | z-score [18] -0.17 and -0.015

CNCC[C@@H](Oc1ccccc1C)c1ccccc1
inactive: z-score [4] 0.0903 | remaining activity [5] 96.2% | remaining NAD [15] 10 nM | luciferase signal [17] 64 AU | z-score [18] -0.26

Cc1c(C(=O)NN2CCCCC2)nn(-c2ccc(Cl)cc2Cl)c1-c1ccc(I)cc1
inactive: z-score [4] 0.177 | remaining activity [5] 112% | z-score [18] -1.88 and -0.83

CN(C)CCc1c[nH]c2ccc(Cn3cncn3)cc12
active: AC50 [7] 20.9 µM | AC50 [8] 20.9 µM
inactive: outcome [4] | outcome [16] | outcome [11] | remaining NAD [15] 10 nM | luciferase signal [17] 52 AU | z-score [18] 0.12

CNCC[C@H](Oc1cccc2ccccc12)c1cccs1
active: AC50 [16] 1.32 µM
inactive: z-score [4] 0.369 and 0.383 | outcome [11] | remaining NAD [15] 10 nM | luciferase signal [17] 36 AU

CCN(CC)CC#CCOC(=O)C(O)(c1ccccc1)C1CCCCC1 (stereo not given)
inactive: period change [1] -0.025 h | inhibition [2] -3% | fluorescence ratio (interference) [3] 0.9 | outcome [16] | outcome [7] | outcome [8] | outcome [11] | outcome [14] | remaining NAD [15] 10 nM | luciferase signal [17] 68 AU | z-score [18] -1.22 and -1.39
